Out of some 1,100 compounds screened, about 390 (35%) were called active. Inconclusive results (about 30%) are left out. The list shows a part of the results. Values without a mark were called inactive. Calls follow the shape of the dose curve; as a rule, active = well fitted inhibition curve with a large enough effect; inconclusive = small, poorly fitted or top-dose-only effect; inactive = flat fitted curve, though single readings scatter.
% is scaled to controls: 0 for no effect and ±100 for the full control effect; potency is read from the fitted curve at half-maximal effect.

The experiment deals with Luciferin 4-monooxygenase (Photinus pyralis) (UniProt P08659). The experiment can be described thus: qHTS of Nrf2 Activators: Hit Validation in Secondary FLuc Assay. Also: nearly all actives have a fitted effect of over 65% in size. The conditions noted are these: firefly luciferase inhibition counter-screen, luminescence; series mostly up to 57.5 µM; activity, negative = inhibition: at the top concentration. Put shortly:
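Counter-screen on purified firefly luciferase with ATP and D-luciferin at Km concentrations; compounds flagged if they inhibit the enzyme, indicating possible reporter stabilization rather than ARE activation.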
A general note: qHTS replaces the single test concentration by a dilution series.
As for `O=c1oc2ccc(Cl)cc2nc1/C=C(\O)c1ccco1`, the “activity, negative = inhibition” value is -26.9%.

For the compound `COC(=O)c1sccc1NC(=O)c1cc(C)on1`, the “activity, negative = inhibition” value was 6.05%.

Regarding `O=C1S/C(=C\C=C\c2ccco2)C(=O)N1c1ccc(O)cc1`, the Potency is 9.53 µM (active).

For `O=C(O)c1ccc(-n2ncc(Cl)c(Cl)c2=O)cc1`, the “activity, negative = inhibition” value was 4.91%.

Regarding `O=C(Nc1ccc2ccccc2c1)c1ccc(Br)o1`, the Potency was 1.2 µM (active).

Take `O=C1C(=Cc2cccc(F)c2)Cc2ccccc21`: the Potency is 1.51 µM (active).

Regarding `C/C(=N\Nc1ccccn1)c1cccs1`, the Potency is 2.39 µM (active).

On to `Cc1nn(-c2ccc3ccccc3c2)c(=O)c2ccccc12`, for which the Potency was 3.38 µM (active).

As to `CN(Cc1ccccc1)C(=O)c1ccc([N+](=O)[O-])o1`, the “activity, negative = inhibition” value is 1.73%.

For the compound `COc1ccc(NC(=O)c2ccc([N+](=O)[O-])s2)c([N+](=O)[O-])c1`, the “activity, negative = inhibition” value is 2.08%.

With `O=C(CCN1C(=O)c2cccc3cccc(c23)C1=O)Nc1ccon1`, the “activity, negative = inhibition” value is -23.6%.

Consider `N/C(=N\OC(=O)/C=C/c1ccccc1)c1cccnc1`, for which the Potency is 5.36 µM (active).

As for `Cc1cc(=O)oc2cc(NC(=O)c3ccccc3Cl)ccc12`, the Potency was 5.36 µM (active).

Turning to `COc1ccc(/C(N)=N/OC(=O)c2cccc([N+](=O)[O-])c2)cc1`, the Potency is 1.51 µM (active).

With `O=[N+]([O-])c1cc(Cl)cc(/C=N/Nc2nc3ccccc3s2)c1O`, the Potency is 13.5 µM (active).

As for `COc1ccc(O)c(-c2cc(-c3ccccc3Cl)[nH]n2)c1`, the Potency is 6.01 µM (active).

Take `CSc1nsc(SC)c1C(=O)Nc1ccc(C)cc1`: the “activity, negative = inhibition” value is -30%.

For `O=c1cc(-c2cccc(Br)c2)oc2cccc(O)c12`, the “activity, negative = inhibition” value is -4.58%.

`CC(=O)N1CCc2c(sc(NC(=O)CCS(=O)(=O)c3ccccc3)c2C#N)C1`: the “activity, negative = inhibition” value was 2.37%.

For the compound `Cc1nc2nc(-c3ccccc3)nn2c(C)c1Cl`, the Potency is 3.38 µM (active).

`CN1c2ccsc2/C(=N/Nc2ccccc2)CS1(=O)=O`: the Potency was 7.57 µM (active).

Turning to `CC1Sc2n(c3ccccc3[n+]2C)N=C1c1ccccc1` (configuration not stated), the “activity, negative = inhibition” value is -0.681%.

For `O=C(Nc1ccc(OC(F)F)cc1)c1ncc(Cl)c(Cl)c1Cl`, the “activity, negative = inhibition” value is -17.4%.

Turning to `Cc1ccc(Cc2c(-c3ccco3)nc3c(C)cc(Br)cn23)cc1`, the Potency is 5.36 µM (active).

Consider `O=C(Nc1nnc(-c2ccccc2F)s1)Nc1ccccc1F`, for which the “activity, negative = inhibition” value was -21.5%.

In the case of `Cc1cc(NC(=O)CC(C)(C)C)nc2c1c(=O)oc1ccccc12`, the “activity, negative = inhibition” value was -2.51%.

For the compound `N=c1oc2ccccc2cc1-c1nc(-c2ccccc2)cs1`, the Potency was 2.69 µM (active).

As for `O=C(N/N=C/c1cn[nH]c1-c1ccccc1)c1ccco1`, the “activity, negative = inhibition” value is -26.1%.

For the compound `COC(=O)c1scc(C)c1NC(=O)c1ccc(Cl)cc1`, the “activity, negative = inhibition” value is 5.2%.

In the case of `Cc1cccn2c(=O)c(C=NCCO)c(NCc3ccco3)nc12`, the “activity, negative = inhibition” value is -5.84%.

`COC(=O)c1cc2c(s1)-c1cc(F)ccc1OC2`: the “activity, negative = inhibition” value was -13.2%.

Turning to `Oc1ccc(NCc2cccc(OCc3ccc(F)cc3)c2)cc1`, the Potency is 3.38 µM (active).

For `c1coc(-c2ccnc(-n3cccc3)n2)c1`, the Potency is 15.1 µM (active).

In the case of `O=c1cc(-c2ccccc2Cl)oc2c(Br)ccc(O)c12`, the Potency was 2.39 µM (active).

As to `N#C/C(=C\c1c(Oc2ccc(Cl)cc2)nc2ccccn2c1=O)C(=O)NC1CCS(=O)(=O)C1` (configuration not stated), the “activity, negative = inhibition” value was -26.8%.

As to `Cc1ccnc(SCC(=O)c2ccc(Br)cc2)c1C#N`, the Potency was 6.01 µM (active).

In the case of `Cc1nc(/N=C(\N)NC(=O)c2ccccc2)nc2ccccc12`, the Potency is 3.79 µM (active).

Turning to `O=c1oc2ccccc2nc1/C=C(\O)c1ccc(Br)cc1`, the Potency was 6.01 µM (active).

As for `O=C(CN1CCS(=O)(=O)CC1)N/N=C/c1cccc(C(F)(F)F)c1`, the “activity, negative = inhibition” value was 5.95%.

Turning to `COC(=O)c1sccc1NC(=O)c1ccccc1F`, the “activity, negative = inhibition” value was 2.44%.

Regarding `C[C@H]1CCC[C@]2(C)C[C@H]3OC(=O)C(CN4CCCCCC4)[C@H]3C=C12` (some centres not stated), the “activity, negative = inhibition” value is 1.07%.

In the case of `Cc1sc(NC(=S)NC(=O)c2ccco2)c(C(N)=O)c1C`, the Potency is 1.2 µM (active).

Consider `COc1ccccc1NC(=O)c1ccc(Cl)c(S(=O)(=O)NCc2ccco2)c1`, for which the “activity, negative = inhibition” value was -25.3%.

On to `O=C(NCc1ccco1)c1n[nH]c(=O)c2ccccc12`, for which the “activity, negative = inhibition” value is 7.6%.

Consider `Cc1cc(=O)oc2c(C(=O)/C=C/c3ccccc3)c(O)ccc12`, for which the “activity, negative = inhibition” value was 2.7%.

On to `CC1(C)C2C/C(=N\O)C(C)(/[N+]([O-])=C/c3cccc([N+](=O)[O-])c3)CC21` (configuration not stated), for which the “activity, negative = inhibition” value is 2.48%.

On to `NC(=O)c1ccsc1NC(=O)COC(=O)[C@@H]1CCCN1C(=O)c1cccs1`, for which the “activity, negative = inhibition” value was -14.2%.

As to `COc1cccc(NC(=O)c2nn(C)cc2Br)c1`, the Potency was 12 µM (active).

Consider `Cc1ccc2cccnc2c1NC(=S)NC(=O)c1ccccc1`, for which the Potency was 15.1 µM (active).

Take `O=C1/C(=C\c2ccco2)NC(=S)N1c1ccccc1`: the Potency is 8.49 µM (active).

Take `O=C(/C=C/c1ccco1)Nc1ccc2nn(-c3ccccc3)nc2c1`: the Potency was 9.53 µM (active).

On to `O=C(Nc1nccc(-c2cccs2)n1)c1cccs1`, for which the Potency is 10.7 µM (active).

With `O=C(NCc1ccco1)c1cccnc1-c1nc2ccccc2s1`, the Potency is 10.7 µM (active).

Turning to `O=C(/C(C=Nc1cccc(C(F)(F)F)c1)=C(/O)c1ccco1)C(F)(F)F`, the Potency was 13.5 µM (active).

As to `Cc1cccc(N=C/C(C(=O)C(F)(F)F)=C(\O)c2ccco2)c1`, the Potency is 10.7 µM (active).

In the case of `COc1ccc(NC(=O)c2cc(-c3ccco3)on2)c(OC)c1`, the “activity, negative = inhibition” value was -4.64%.

In the case of `c1ccc(Cc2c(-c3ccco3)nc3c4ccccc4ccn23)cc1`, the Potency is 0.601 µM (active).

Values taken from PubChem BioAssay AID651597 (National Center for Advancing Translational Sciences (NCATS), 2012).
